From PubChem BioAssay AID1259422 (The Scripps Research Institute Molecular Screening Center, 2018)
“And” between values parts separate entries of the source, which are not always exact repeats. Equal values may be shown once. Hit rate of the full screen: of about 640,000 compounds, about 9,300 (1.5%) were called active. Cut-off read from the data, not from the text of the source: active = inhibition above about 32%; inactive = the rest. The list comes from a sample in which actives are over-represented; it also holds similar structures and randomly drawn compounds.

assay: TEAD-YAP interaction inhibition, primary screen, TEAD-YAP interaction inhibitor project, luminescence, HEK-TIYL cells (AID 1259422); details: TEAD-Gal4/YAP UAS-luciferase luminescence, at 9.12 µM, active compounds read high;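 note: 0% = median of test compound wells and 100% = reference inhibitor wells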

SMILES	inhibition
Cc1cccc(Cc2nnc(CCC(=O)N3CCN(C)C[C@@H]3c3ccccc3)o2)c1	-0.78% (inactive)
CC(C)(C)NCC(O)COc1c(Br)ccc2c1sc1nc3n(c(=O)c12)CCCCC3 (configuration not stated)	-32.7% (inactive)
CC(=O)N1CCc2cc(S(=O)(=O)NCCC(=O)O)ccc21	0.75% (inactive)
O=C(Nc1ccc2oc(-c3ccc(F)cc3)nc2c1)c1ccc([N+](=O)[O-])cc1	11.2% (inactive)
CCN1/C(=c2/s/c(=C3/C(=O)N(c4ccccc4)NC3=Nc3ccccc3)n(CC)c2=O)Sc2ccc(OC)cc21	5.23% (inactive)
COc1ccc(CNC(=O)CC(C)C)cc1	-2.6% (inactive)
Cc1cc(C)nc(SCC(=O)Nc2cc(C(=O)O)cc([N+](=O)[O-])c2)n1	-2.98% (inactive)
COc1ccccc1NC1=C/C(=N/S(=O)(=O)c2ccc(F)cc2)c2ccccc2C1=O	-21.4% (inactive)
Fc1cnc(Nc2ccc(Cn3ccnc3)cc2)nc1-c1cccc(N2CCOCC2)c1	84.8% (active)
Oc1ccc(O)c(/C=N/Nc2nnc3c(n2)[nH]c2ccccc23)c1	49% (active)
c1ccc(CNc2nc3ccccc3n2CCOc2ccccc2)cc1	-21.7% (inactive)
CCOc1ccc(/C=N/NC(=O)c2cc(C(C)(C)C)[nH]n2)c(O)c1	59.8% (active)
O=C(O)/C(=C\c1ccccc1)NC(=O)c1ccc(Br)cc1	-2.04% (inactive)
COCCCNc1ncnc2sccc12	-4.31% (inactive)
Cc1ccc(NC(=O)c2cc(S(=O)(=O)N3CCN(c4cccc(Cl)c4)CC3)ccc2F)cc1F	-4.95% (inactive)
Cc1ccc(NC(=O)/N=C/c2sc(=O)[nH]c2O)cc1	-3.99% (inactive)
O=C(NCCc1ccccc1)C(=O)Nc1ccccc1F	-44.1% (inactive)
Cc1c(C(=O)N/N=C/c2cccc([N+](=O)[O-])c2)nnn1-c1nonc1N	-6.33% (inactive)
COC(=O)/C=C1/C(=O)Nc2ccccc21	63.4% (active)
COc1ccc(CCNc2nc(-c3c(C)noc3C)nc3c2ncn3-c2ccsc2)cc1	-2.43% (inactive)
COc1ccc(Cn2c(SCC(=O)NCCc3ccc(OC)c(OC)c3)nc3ccsc3c2=O)cc1	11.1% (inactive)
COc1cccc(/C=N/NC(=O)c2cc(O)cc(O)c2)c1O	20.7% (inactive)
CCn1c(COc2ccccc2OC)nnc1SCC(=O)NC	4.57% (inactive)

SMILES	inhibition
COC(=O)c1nnn(CC(=O)Nc2ccc3c(c2)OCCO3)c1C(=O)OC	9.22% (inactive)
Cc1cccc(NC(=O)CC2SC(N)=NC2=O)c1C (configuration not stated)	3.13% (inactive)
CCOc1cc2c(cc1OCC)C(c1cc(OC)ccc1F)NCC2 (configuration not stated)	4.41% (inactive)
CCOc1ccc(NC(=O)/C(C#N)=C\c2ccc(O)cc2)cc1	-6.14% (inactive)
O=C(COc1ccc(Cl)cc1Cl)N1CCCc2ccccc21	-11.7% (inactive)
O=C(O)c1cccc(OCC(O)Cn2cnc3ccccc32)c1 (configuration not stated)	10% (inactive)
O=C(NCCc1ccc(Cl)cc1)c1ccc2c(=O)n(CCc3ccccc3)c(=S)[nH]c2c1	6.42% (inactive)
Cc1ncn(-c2ccc(Nc3ncc4cccc(-c5ccc6scnc6c5)c4n3)cc2)n1	3.89% (inactive)
COc1ccccc1C(=O)Nc1nc(C)cs1	80.1% (active)
CCOC(=O)C(=O)C(C#N)c1ccc(OC(C)C)cc1 (configuration not stated)	2.75% (inactive)
Cc1ccc(C(NC(=O)Cc2ccccc2)c2ccc3cccnc3c2O)cc1 (configuration not stated)	82.5% (active)
CCOC1=C/C(=C/c2c(N)n3nc(C(C)C)sc3nc2=O)C=CC1=O	9.9% (inactive)
CCN1C(=O)N/C(=C/c2ccccc2OCc2ccc(C(=O)O)cc2)C1=O	-1.26% (inactive)
Nc1nc(Cn2c(-c3nonc3N)nc3ccccc32)nc(N2CCCCC2)n1	5.35% (inactive)
CC(=O)c1ccc(N2CCN(c3cccc[n+]3C)CC2)cc1	-8.59% (inactive)
COC(=O)C1=CN(Cc2ccc(F)cc2)C=C(C(=O)OC)C1c1ccc(C)s1	3.1% (inactive)
COCC1=C(C(=O)OC)C(c2ccc(Cl)cc2Cl)n2ncnc2N1 (configuration not stated)	-3.21% (inactive)
Cc1nc(CC(=O)N2CCC(N3CCC(C(=O)N4CCOCC4)CC3)CC2)cs1	-4.91% (inactive)
CCCCCCOC1OC(COC(C)=O)C(OC(C)=O)C(OC(C)=O)C1NC(C)=O (configuration not stated)	10.2% (inactive)
O=C(NCCCN1CCCC1=O)c1ccc2c(c1)N(Cc1ccccc1)C(=O)CS2=O (configuration not stated)	-1.97% (inactive)
CC(=O)c1cccc(NC(=O)c2nn3c(C(F)(F)F)cc(-c4ccc(Br)cc4)nc3c2Cl)c1	2.9% (inactive)
CC[n+]1cc(C)ccc1/C=C/c1ccc(N(C)C)cc1	86.9% (active)
CC(=O)N1CCc2cc(S(=O)(=O)NC3CCCCC3)ccc21	10.8% (inactive)

SMILES	inhibition
C=CCn1c(C)cc(C(=O)CC#N)c1C	-18.5% (inactive)
CC12CCC(C(=O)N(NC(=O)c3ccccc3O)C1=O)C2(C)C (configuration not stated)	74.3% (active)
CC(=O)c1c(C)[nH]c(C(=O)N2CCN(c3ccc(Cl)cc3)CC2)c1C	12.3% (inactive)
Cc1ccc2c(c1)C(=O)c1cc3ccccc3nc1-2	-59.4% (inactive)
O=C(Nc1nc(-c2ccc3ccccc3c2)cs1)c1cc(-c2ccc(Br)cc2)nc2ccccc12	-0.33% (inactive)
Cc1ccc(C2SCC(=O)N2c2ccccc2)cc1 (configuration not stated)	-20.1% (inactive)
CC(C)c1ccc(OCC(O)CN2CCN(c3ccccn3)CC2)cc1 (configuration not stated)	-5.32% (inactive)
CN1CCN(S(=O)(=O)c2ccc(Sc3ccc(Br)cc3)c(C(=O)O)c2)CC1	-2.07% (inactive)
CCOC(=O)N1CCC(N2C(=O)c3ccc(C(=O)NCC(OC)OC)cc3C2=O)CC1	10.6% (inactive)
COCCNc1c(-c2ccc(Cl)cc2)c(=O)c1=O	-4.73% (inactive)
O=C(Nc1nc2ccccc2s1)c1sc2ccccc2c1Cl	38.5% (active)
O=C(N/N=C/c1ccccc1Cl)C(=O)N/N=C/c1ccccc1Cl	9.07% (inactive)
Cc1cc(C)c(OCC(O)Cn2c(C)nc3ccccc32)c(C)c1 (configuration not stated)	35.1% (active)
COC(=O)C(NNc1ccccc1C)(NC(=O)c1ccc(Cl)cc1)C(F)(F)F (configuration not stated)	-4.69% (inactive)
Brc1ccc(C2=CC(c3cccc(Br)c3)n3ncnc3N2)cc1 (configuration not stated)	3.83% (inactive)
Cc1ccc(NC(=O)C(=O)NCCC2CCCCN2S(=O)(=O)c2ccc(C)cc2)cc1 (configuration not stated)	17.1% (inactive)
CC(=O)c1ccc(N2Cc3ccccc3C2)cc1	38.4% (active)
Cc1ccc(N2CC(O)=C(c3nc4ccccc4n3C)C2=N)cc1C	-5.77% (inactive)
COc1ccc(CNC(=O)c2ccccc2N(Cc2ccccc2)S(=O)(=O)c2ccc(C)cc2)cc1	1.46% (inactive)
COc1cccc(/C=N/NC(=O)c2cc(-c3cccs3)[nH]n2)c1O	68% (active)
CCn1cc(C(=O)Nc2ccc(N3CCOCC3)cc2)c(=O)c2ccc(C)nc21	-7.7% (inactive)
COc1ccc(CCNc2nc(C)nc3sc(C)cc23)cc1OC	41.7% (active)
CCCCSCCC(=O)O	-16.4% (inactive)

SMILES	inhibition
C=CCn1c(SCCC(=O)NCCc2ccccc2)nc2scc(-c3ccco3)c2c1=O	-10.1% (inactive)
C/C=C/c1ccc(Oc2ccc([N+](=O)[O-])c3cnccc23)c(OC)c1	-0.05% (inactive)
O=C(NC1CCN(Cc2ccccc2)CC1)c1cccc(Nc2nccc3ccccc23)c1	2.07% (inactive)
CCOC(=O)c1cnn(-c2nc3ccccc3s2)c1CNC(C)c1ccco1 (configuration not stated)	-20.8% (inactive)
COc1cccc(/C=N/NC(=O)CC23CC4CC(CC(C4)C2)C3)c1O	69.8% (active)
O=C(NCc1cccnc1)C1CCCN(S(=O)(=O)c2ccc3[nH]c(=O)ccc3c2)C1 (configuration not stated)	6.17% (inactive)
CC(=O)Oc1ccc2occ(C(=O)c3cc4ccccc4o3)c2c1	53.6% (active)
COc1c(C)c2c(c(O)c1C/C=C(\C)CCC(=O)O)C(=O)OC2	39.5% (active) and 67.1% (active)
CCn1c(SCC(=O)N2CCc3ccccc32)nnc1-c1ccccc1	-0.23% (inactive)
CCOC(=O)C1CCN(Cn2[nH]c3nc4ccccc4n3c2=S)CC1	-6.77% (inactive)
Cc1ccc(-c2c(NCCCc3ccccc3)c(=O)c2=O)cc1	-2.15% (inactive)
c1ccc(Nc2nc(N3CCOCC3)c3ccccc3n2)cc1	33.6% (active)
COC(=O)C1CCN(C(=O)c2ccc(Cl)c([N+](=O)[O-])c2)CC1	1.51% (inactive)
Cc1cccc(N2CCN(C(=O)c3cccc(C#N)c3)CC2C)c1 (configuration not stated)	41.6% (active)
Cc1nn(C)c(C)c1-c1cncc(C(=O)NCc2cccc(C(F)(F)F)c2)c1	-3.32% (inactive)
COCCCNC(=O)Cn1cc(/C=C(\C#N)C(=O)NCc2ccco2)c2ccccc21	3.94% (inactive)
c1cncc(CNc2nccc(Nc3ccc(N4CCOCC4)cc3)n2)c1	1.72% (inactive)
COc1cc(Br)cc(/C=N/NC(=O)c2cc(-c3ccccc3)n[nH]2)c1O	15.7% (inactive)
CCC1CCCCN1C(=O)Cn1c2ccccc2c(=O)c2cc(C)ccc21 (configuration not stated)	-3.07% (inactive)
COc1ccc(NC(=O)Cc2coc3ccc(C)cc23)cc1	-3.85% (inactive)
COc1ccc(CCn2c(SCC(=O)N3CCN(c4ccccc4OC)CC3)nc3ccccc3c2=O)cc1OC	36.9% (active)
COc1ccc(-c2ccc(C(=O)NC3CC3)s2)cn1	40.7% (active)
Cc1nc(N2CCN(c3ccccn3)CC2)c2c(C)c(C(=O)Nc3ccccc3C(F)(F)F)sc2n1	-2.56% (inactive)
